# Reference: PubChem BioAssay (EPA / NIEHS)
# “And” between values parts separate entries of the source, which are not always exact repeats. Identical values can stand only once. Records with an inconclusive call do not appear. The source made the active and inactive calls. How the source made its calls, unless noted: active means hit-call score of the fitted dose curve at least 0.9, where 1 is the maximum; inconclusive means response in the unintended direction; inactive means score below 0.9.
# Assays:
# [1] = biological target: human CYP2B6, CYP2B6 (gene 1555) (UniProt P20813); assay: NVS_ADME_hCYP2B6: NovaScreen (NVS) CYP450-related Enzyme Activity (ADME) Assay for human CYP2B6 (AID 2283101)
# In short: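 Recombinant human CYP2B6 with fluorogenic substrate, read by fluorescence intensity 1 h after dosing. Primary screen in duplicate at 10 uM, actives followed in concentration series; signal loss relative to acetonitrile control.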
# [2] = biological target: Cytochrome P450 2C18 (Homo sapiens) (UniProt P33260); assay: NVS_ADME_hCYP2C18: NovaScreen (NVS) CYP450-related Enzyme Activity (ADME) Assay for human CYP2C18 (AID 2283103; active means hit-call score of the fitted dose curve at least 0.9, where 1 is the maximum; inactive means score below 0.9)
# In short: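 Cell-free recombinant human CYP2C18 with fluorogenic substrate; fluorescence intensity read 0.5 h after dosing. Single-point screen at 10 uM in duplicate, then concentration-response up to 20 uM; loss of signal fitted against acetonitrile baseline.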
# [3] = biological target: human CYP2C9, CYP2C9 (gene 1559) (UniProt P11712); assay: NVS_ADME_hCYP2C9: NovaScreen (NVS) CYP450-related Enzyme Activity (ADME) Assay for human CYP2C9 (AID 2283108)
# In short: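 Fluorescence readout of CYP2C9 activity (SF9-expressed human enzyme) at 0.75 h. The primary screen used 10 uM in duplicate, with concentration-response follow-up for actives; acetonitrile was the negative control.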
# [4] = biological target: Cytochrome P450 3A4 (Homo sapiens) (UniProt P08684); assay: NVS_ADME_hCYP3A4: NovaScreen (NVS) CYP450-related Enzyme Activity (ADME) Assay for human CYP3A4 (AID 2283110)
# In short: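 Compounds were first screened in duplicate at 10 uM against recombinant CYP3A4 produced in insect cells, then actives were run in concentration series. Enzyme activity was measured by fluorescence after 0.33 hour, with acetonitrile as baseline.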
# [5] = biological target: Cytochrome P450 2C19 (Homo sapiens) (UniProt P33261); assay: NVS_ADME_hCYP2C19: NovaScreen (NVS) CYP450-related Enzyme Activity (ADME) Assay for human CYP2C19 (AID 2283113);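 on AC50: potency for inhibition seen as loss of fluorescent signal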
# In short: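 Chemicals first screened in duplicate at 10 uM against recombinant human enzyme produced in insect cells; confirmed actives then run as concentration series. Fluorogenic substrate turnover read by fluorescence after 1 h, normalised to acetonitrile.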
# [6] = biological target: human CYP1A2, CYP1A2 (gene 1544) (UniProt P05177); assay: NVS_ADME_hCYP1A2: NovaScreen (NVS) CYP450-related Enzyme Activity (ADME) Assay for human CYP1A2 (AID 2283102);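 on AC50: fluorescence from turnover of a fluorogenic substrate by recombinant insect-cell CYP1A2; potency for inhibition since loss of fluorescence marks reduced CYP1A2 activity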
# In short: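 Compounds were tested at 10 uM in duplicate against recombinant CYP1A2 produced in insect cells. Enzyme activity was measured by fluorescence 0.5 h after dosing, with loss of signal versus acetonitrile control. Active compounds were re-tested in concentration series.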
# [7] = biological target: human CYP2C8, CYP2C8 (gene 1558) (UniProt P10632); assay: NVS_ADME_hCYP2C8: NovaScreen (NVS) CYP450-related Enzyme Activity (ADME) Assay for human CYP2C8 (AID 2283104; active means hit-call score of the fitted dose curve at least 0.9, where 1 is the maximum; inactive means score below 0.9)
# In short: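 Recombinant human CYP2C8 with fluorogenic substrate, 0.5 h, fluorescence intensity; signal loss fitted versus acetonitrile. Screened in duplicate at 10 uM, then actives run in concentration-response up to 20 uM.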
# [8] = biological target: human CYP2J2, CYP2J2 (gene 1573) (UniProt P51589); assay: NVS_ADME_hCYP2J2: NovaScreen (NVS) CYP450-related Enzyme Activity (ADME) Assay for human CYP2J2 (AID 2283106)
# Procedure: NVS_ADME_hCYP2J2 is a biochemical, single-readout assay that uses extracted gene-proteins in a cell-free assay. Measurements were taken 1 hour after chemical dosing in a 96-well plate.NVS_ADME_hCYP2J2 is one of one assay component(s) measured or calculated from the NVS_ADME_hCYP2J2 assay. It is designed to make measurements of enzyme activity, a form of enzyme reporter, as detected with fluorescence intensity signals by Fluorescence technology.Data from the assay component NVS_ADME_hCYP2J2 was analyzed into 1 assay endpoint. This assay endpoint, NVS_ADME_hCYP2J2, was analyzed in the positive analysis fitting direction relative to Acetonitrile as the negative control and baseline of activity. Using a type of enzyme reporter, loss-of-signal activity can be used to understand changes in the enzymatic activity as they relate to the gene CYP2J2. Furthermore, this assay endpoint can be referred to as a primary readout, because this assay has produced multiple assay endpoints where this one serves a enzymatic activity function. To generalize the intended target to other relatable targets, this assay endpoint is annotated to the cyp intended target family, where the subfamily is xenobiotic metabolism.
# Binding assays used specific radioligands (tritiated, iodinated) with non-radioactive competitive displacement ligands in agonist or antagonist protocols (as indicated) and various reference compounds and inhibitors to titrate specific binding to receptors and transporters. Most enzyme assays (CYPs, kinases, phosphatases, proteases, HDACs) used recombinant protein and specific substrates (fluorescence mostly, some colorimetric and radioactive) and inhibitors, followed by a biochemical separation of substrate and product. All assays for the biochemical HTS were initially run in duplicate at a single concentration (10 uM for CYP450 assays and 25 uM for all others). Assay-chemical combinations meeting a pre-defined threshold (e.g., 30% inhibition and other criteria defined below) were then run in singleton concentration-response format with maximum concentration of 20 uM for CYPs and 50 uM for all others. Each assay was run with positive and negative controls, and concurrent controls on every plate. The follow-up (secondary) screen tested active chemical-pairs in concentration series, as well as a few additional assays not tested in the primary screen, some selected negative inactives, and several cases re-run in the concentration series for confirmatory purposes.
# [9] = biological target: human CYP2D6, CYP2D6 (gene 1565) (UniProt P10635); assay: NVS_ADME_hCYP2D6: NovaScreen (NVS) CYP450-related Enzyme Activity (ADME) Assay for human CYP2D6 (AID 2283107)
# In short: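 Compounds were first tested in duplicate at 10 uM against recombinant enzyme produced in insect cells, with substrate turnover measured by fluorescence after 1 hour. Decreased signal, referenced to acetonitrile vehicle, was taken as reduced enzyme activity. Active chemicals went on to concentration-response testing.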
# human CYP2C9, CYP2C9 (gene 1559), sequence (P11712 whole entry, looked up): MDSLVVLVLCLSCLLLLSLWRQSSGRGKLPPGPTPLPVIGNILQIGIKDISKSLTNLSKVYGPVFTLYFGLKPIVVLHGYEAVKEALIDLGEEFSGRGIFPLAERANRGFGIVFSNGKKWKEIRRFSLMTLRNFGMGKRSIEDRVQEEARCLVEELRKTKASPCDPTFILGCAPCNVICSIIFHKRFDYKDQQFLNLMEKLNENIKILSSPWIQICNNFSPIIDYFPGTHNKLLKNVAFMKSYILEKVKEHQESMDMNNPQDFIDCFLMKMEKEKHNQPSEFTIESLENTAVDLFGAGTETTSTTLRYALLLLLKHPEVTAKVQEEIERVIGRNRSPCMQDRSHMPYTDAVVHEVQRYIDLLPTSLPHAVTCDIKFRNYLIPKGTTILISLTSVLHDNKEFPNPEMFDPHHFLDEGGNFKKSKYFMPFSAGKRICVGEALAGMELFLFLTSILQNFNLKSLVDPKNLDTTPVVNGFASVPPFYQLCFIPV
# human CYP1A2, CYP1A2 (gene 1544), sequence (P05177 whole entry, looked up): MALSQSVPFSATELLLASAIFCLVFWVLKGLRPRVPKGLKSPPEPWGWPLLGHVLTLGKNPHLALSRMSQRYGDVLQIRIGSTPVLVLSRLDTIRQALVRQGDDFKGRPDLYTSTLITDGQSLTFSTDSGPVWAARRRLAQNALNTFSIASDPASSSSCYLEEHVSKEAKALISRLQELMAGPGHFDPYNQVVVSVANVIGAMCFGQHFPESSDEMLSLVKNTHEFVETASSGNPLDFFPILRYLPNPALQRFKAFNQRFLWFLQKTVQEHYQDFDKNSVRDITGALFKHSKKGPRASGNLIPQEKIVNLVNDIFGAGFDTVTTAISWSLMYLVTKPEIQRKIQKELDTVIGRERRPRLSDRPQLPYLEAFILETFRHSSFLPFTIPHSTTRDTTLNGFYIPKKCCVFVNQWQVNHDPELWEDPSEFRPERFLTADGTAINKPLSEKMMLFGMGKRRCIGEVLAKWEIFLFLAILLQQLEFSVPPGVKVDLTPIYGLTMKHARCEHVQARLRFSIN
# human CYP2C8, CYP2C8 (gene 1558), sequence (P10632 whole entry, looked up): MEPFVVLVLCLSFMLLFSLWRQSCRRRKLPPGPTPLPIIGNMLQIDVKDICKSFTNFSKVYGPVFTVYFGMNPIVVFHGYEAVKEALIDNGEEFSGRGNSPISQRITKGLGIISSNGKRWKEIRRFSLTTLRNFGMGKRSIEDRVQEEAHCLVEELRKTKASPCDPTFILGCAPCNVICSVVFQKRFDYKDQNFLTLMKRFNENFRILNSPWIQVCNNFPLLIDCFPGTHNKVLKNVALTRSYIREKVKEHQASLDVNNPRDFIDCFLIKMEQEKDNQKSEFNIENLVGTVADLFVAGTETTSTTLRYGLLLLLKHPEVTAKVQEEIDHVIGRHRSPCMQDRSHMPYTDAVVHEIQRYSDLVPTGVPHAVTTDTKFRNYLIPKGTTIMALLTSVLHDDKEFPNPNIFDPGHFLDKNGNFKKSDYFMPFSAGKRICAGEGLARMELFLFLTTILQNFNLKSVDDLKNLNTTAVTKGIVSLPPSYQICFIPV
# Cytochrome P450 2C18 (Homo sapiens), sequence (P33260 whole entry, looked up): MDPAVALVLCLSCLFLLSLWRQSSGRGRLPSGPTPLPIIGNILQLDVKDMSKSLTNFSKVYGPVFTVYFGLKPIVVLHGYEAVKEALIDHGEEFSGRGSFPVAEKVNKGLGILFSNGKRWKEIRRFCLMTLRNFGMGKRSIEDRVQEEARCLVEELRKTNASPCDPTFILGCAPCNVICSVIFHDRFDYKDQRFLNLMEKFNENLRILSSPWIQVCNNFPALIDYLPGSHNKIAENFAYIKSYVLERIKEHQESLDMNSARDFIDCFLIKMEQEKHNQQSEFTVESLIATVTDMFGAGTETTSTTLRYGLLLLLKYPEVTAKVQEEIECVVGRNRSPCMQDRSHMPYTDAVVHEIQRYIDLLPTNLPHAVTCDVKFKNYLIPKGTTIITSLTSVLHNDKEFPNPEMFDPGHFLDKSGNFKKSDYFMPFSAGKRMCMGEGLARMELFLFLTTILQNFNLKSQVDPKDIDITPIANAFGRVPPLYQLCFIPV
# human CYP2B6, CYP2B6 (gene 1555), sequence (P20813 whole entry, looked up): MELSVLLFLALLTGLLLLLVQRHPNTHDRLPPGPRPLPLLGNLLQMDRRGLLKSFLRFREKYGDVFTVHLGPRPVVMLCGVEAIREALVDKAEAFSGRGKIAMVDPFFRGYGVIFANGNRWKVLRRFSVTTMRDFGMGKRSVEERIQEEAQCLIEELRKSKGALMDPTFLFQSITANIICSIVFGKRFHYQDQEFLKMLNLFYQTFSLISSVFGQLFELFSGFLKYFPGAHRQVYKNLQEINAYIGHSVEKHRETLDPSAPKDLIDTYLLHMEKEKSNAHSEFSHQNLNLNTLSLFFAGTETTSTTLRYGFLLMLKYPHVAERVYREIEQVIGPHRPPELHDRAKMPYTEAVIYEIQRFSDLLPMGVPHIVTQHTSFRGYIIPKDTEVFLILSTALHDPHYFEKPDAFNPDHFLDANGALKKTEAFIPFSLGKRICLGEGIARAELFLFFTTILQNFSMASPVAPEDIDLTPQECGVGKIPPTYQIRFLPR
# human CYP2J2, CYP2J2 (gene 1573), sequence (P51589 whole entry, looked up): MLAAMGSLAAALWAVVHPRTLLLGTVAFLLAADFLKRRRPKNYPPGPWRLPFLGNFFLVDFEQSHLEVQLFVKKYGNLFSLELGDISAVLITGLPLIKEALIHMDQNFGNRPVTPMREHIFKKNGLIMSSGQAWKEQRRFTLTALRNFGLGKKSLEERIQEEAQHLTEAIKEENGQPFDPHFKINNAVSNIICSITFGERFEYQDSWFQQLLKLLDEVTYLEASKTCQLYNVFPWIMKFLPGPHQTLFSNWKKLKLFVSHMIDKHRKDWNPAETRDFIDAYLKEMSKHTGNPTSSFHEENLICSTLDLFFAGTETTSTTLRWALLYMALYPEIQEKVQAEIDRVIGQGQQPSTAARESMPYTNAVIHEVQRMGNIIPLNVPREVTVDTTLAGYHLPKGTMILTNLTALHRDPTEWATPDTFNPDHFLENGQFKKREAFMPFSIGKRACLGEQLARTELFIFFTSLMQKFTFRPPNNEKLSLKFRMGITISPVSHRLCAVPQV
# Cytochrome P450 3A4 (Homo sapiens), sequence (P08684 whole entry, looked up): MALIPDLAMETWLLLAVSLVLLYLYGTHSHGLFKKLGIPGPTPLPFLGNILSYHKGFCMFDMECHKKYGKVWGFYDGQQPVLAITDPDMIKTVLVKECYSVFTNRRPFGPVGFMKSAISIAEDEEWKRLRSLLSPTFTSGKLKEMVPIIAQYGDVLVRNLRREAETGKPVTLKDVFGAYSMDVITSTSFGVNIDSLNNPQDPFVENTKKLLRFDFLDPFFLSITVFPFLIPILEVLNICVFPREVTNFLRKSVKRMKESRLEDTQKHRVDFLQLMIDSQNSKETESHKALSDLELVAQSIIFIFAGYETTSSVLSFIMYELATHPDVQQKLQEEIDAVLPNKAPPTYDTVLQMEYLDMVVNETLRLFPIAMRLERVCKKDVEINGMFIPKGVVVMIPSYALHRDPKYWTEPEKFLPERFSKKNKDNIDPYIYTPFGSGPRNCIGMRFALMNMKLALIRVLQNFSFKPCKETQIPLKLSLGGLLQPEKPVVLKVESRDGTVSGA
# human CYP2D6, CYP2D6 (gene 1565), sequence (P10635 whole entry, looked up): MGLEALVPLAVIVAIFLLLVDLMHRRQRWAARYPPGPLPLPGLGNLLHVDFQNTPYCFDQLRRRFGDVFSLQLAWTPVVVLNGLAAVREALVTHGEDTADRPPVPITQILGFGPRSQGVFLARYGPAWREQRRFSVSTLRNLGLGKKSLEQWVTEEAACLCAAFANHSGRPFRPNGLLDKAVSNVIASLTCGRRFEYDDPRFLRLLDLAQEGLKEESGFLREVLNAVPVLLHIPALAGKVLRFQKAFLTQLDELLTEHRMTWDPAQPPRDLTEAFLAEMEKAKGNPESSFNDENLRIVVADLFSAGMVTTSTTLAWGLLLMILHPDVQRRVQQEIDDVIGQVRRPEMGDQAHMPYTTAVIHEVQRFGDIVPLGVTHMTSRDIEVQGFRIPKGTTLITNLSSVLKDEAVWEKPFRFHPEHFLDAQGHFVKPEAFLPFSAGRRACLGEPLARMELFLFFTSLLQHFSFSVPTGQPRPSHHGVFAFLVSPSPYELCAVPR
compound,measurement,setting,value
CC(C1CC1)C(O)(Cn1cncn1)c1ccc(Cl)cc1 (configuration not stated),AC50,[1],6.32 µM (active)
same,AC50,[2],3.26 µM (active)
same,AC50,[3],54.7 nM (active) and 47.4 nM (active)
same,AC50,[4],4.56 µM (active)
same,AC50,[5],0.111 µM (active)
CCCCOC(=O)c1ccccc1C(=O)O,outcome,[6],inactive
same,outcome,[7],inactive
same,outcome,[5],inactive
CCc1cccc(C)c1N(C(=O)CCl)C(C)COC (configuration not stated),AC50,[1],2.11 µM (active)
same,AC50,[5],4.6 µM (active)
CCCSP(=O)(OCC)Oc1ccc(Br)cc1Cl (configuration not stated),AC50,[1],11.3 µM (active)
same,AC50,[6],5.19 µM (active)
same,AC50,[2],3.45 µM (active)
same,AC50,[3],7.09 µM (active)
same,AC50,[5],10 µM (active)
C[Si](Cn1cncn1)(c1ccc(F)cc1)c1ccc(F)cc1,AC50,[1],0.238 µM (active)
same,AC50,[2],0.645 µM (active)
same,outcome,[8],inactive
same,AC50,[3],1.04 µM (active)
same,AC50,[5],0.0366 µM (active)
Cc1cc(C2CC2)nc(Nc2ccccc2)n1,AC50,[6],2.87 µM (active)
same,AC50,[3],7 µM (active)
same,outcome,[5],inactive
CCc1cccc(CC)c1N(COC)C(=O)CCl,AC50,[1],1.58 µM (active)
same,AC50,[5],6.1 µM (active)
C#CC(C)(C)NC(=O)c1cc(Cl)cc(Cl)c1,AC50,[6],10 µM (active)
same,AC50,[2],2.67 µM (active)
same,AC50,[8],1.34 µM (active)
CCCOCC(=Nc1ccc(Cl)cc1C(F)(F)F)n1ccnc1,AC50,[1],1.58 µM (active)
same,AC50,[6],7.01 µM (active)
same,AC50,[2],4.78 µM (active)
same,AC50,[7],3.77 µM (active)
same,AC50,[8],0.101 µM (active)
same,AC50,[9],6.7 µM (active)
same,AC50,[3],4.36 µM (active)
same,AC50,[4],0.522 µM (active)
same,AC50,[5],0.16 µM (active)
FC(F)C(F)(F)OCC(Cn1cncn1)c1ccc(Cl)cc1Cl (configuration not stated),AC50,[1],3.74 µM (active)
same,AC50,[6],4.85 µM (active)
same,AC50,[2],0.915 µM (active)
same,AC50,[3],2.91 µM (active)
same,AC50,[4],6.4 µM (active)
same,AC50,[5],0.00646 µM (active)
COP(=O)(OC)SCn1c(=O)oc2cc(Cl)cnc21,AC50,[1],9 µM (active)
same,AC50,[5],4.57 µM (active)
CC[C@H](C)[C@H]1O[C@]2(C=C[C@@H]1C)C[C@@H]1C[C@@H](C/C=C(\C)[C@@H](O[C@H]3C[C@H](OC)[C@@H](O[C@H]4C[C@H](OC)[C@@H](NC)[C@H](C)O4)[C@H](C)O3)[C@@H](C)/C=C/C=C3\CO[C@@H]4[C@H](O)C(C)=C[C@@H](C(=O)O1)[C@]34O)O2,AC50,[1],8.42 µM (active)
same,AC50,[2],5.39 µM (active)
same,AC50,[5],10 µM (active)
CCOP(=O)(NC(C)C)Oc1ccc(SC)c(C)c1 (configuration not stated),AC50,[6],4.84 µM (active)
same,AC50,[5],5.92 µM (active)
O=[N+]([O-])c1cc(C(F)(F)F)c(Cl)c([N+](=O)[O-])c1Nc1ncc(C(F)(F)F)cc1Cl,outcome,[6],inactive
same,AC50,[3],1.84 µM (active)
same,AC50,[5],1.39 µM (active)
CCC(CC)Nc1c([N+](=O)[O-])cc(C)c(C)c1[N+](=O)[O-],outcome,[6],inactive
same,AC50,[5],10 µM (active)
CN(C)C(=O)Nc1cccc(C(F)(F)F)c1,AC50,[6],5.3 µM (active)
CCOC(=O)CC(SP(=O)(OC)OC)C(=O)OCC (configuration not stated),AC50,[1],2.49 µM (active)
same,outcome,[6],inactive
same,outcome,[2],inactive
same,outcome,[7],inactive
same,AC50,[3],1.98 µM (active)
same,outcome,[4],inactive
same,AC50,[5],9.39 µM (active)
Nc1c(Cl)cc([N+](=O)[O-])cc1Cl,AC50,[1],3.48 µM (active)
same,AC50,[6],2.28 µM (active)
same,outcome,[9],inactive
same,outcome,[5],inactive
